# Data as given in ChEMBL document CHEMBL3433997, “St. Jude Leishmania screening dataset” (2016).
# Tests used:
# Format in all cases: functional
# [1] = biological target: Solute carrier family 2, facilitated glucose transporter member 1 (Homo sapiens) (UniProt P11166); assay: ST_JUDE_LEISH: Cytotoxicity at 2uM final concentration against transgenic Leishmania Mexicana promastigotes LmGLUT1 that are glucose transport deficient and complemented with the human glucose transporter GLUT1. Activity is measured by DNA content using SYBR green in vitro
# Solute carrier family 2, facilitated glucose transporter member 1 (Homo sapiens), sequence (P11166 whole entry): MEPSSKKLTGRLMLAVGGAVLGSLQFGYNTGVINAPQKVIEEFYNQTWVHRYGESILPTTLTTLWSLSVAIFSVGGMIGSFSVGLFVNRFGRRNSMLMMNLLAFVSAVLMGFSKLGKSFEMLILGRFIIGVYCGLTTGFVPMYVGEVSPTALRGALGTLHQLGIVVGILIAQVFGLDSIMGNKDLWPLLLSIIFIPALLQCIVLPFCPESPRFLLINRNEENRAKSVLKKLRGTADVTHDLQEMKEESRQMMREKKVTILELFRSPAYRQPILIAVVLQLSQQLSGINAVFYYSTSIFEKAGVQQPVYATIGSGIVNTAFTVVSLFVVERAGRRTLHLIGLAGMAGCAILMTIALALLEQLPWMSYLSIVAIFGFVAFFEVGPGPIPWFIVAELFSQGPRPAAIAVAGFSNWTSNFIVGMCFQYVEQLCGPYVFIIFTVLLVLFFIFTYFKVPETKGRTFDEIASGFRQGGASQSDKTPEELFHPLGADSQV
# [2] = biological target: Hexose transporter 1 (Plasmodium falciparum) (UniProt O97467); assay: ST_JUDE_LEISH: Cytotoxicity at 2uM final concentration against transgenic Leishmania Mexicana promastigotes LmPfHT that are glucose transport deficient and complemented with the Plasmodium falciparum hexose transporter. Activity is measured by DNA content using SYBR green in vitro
# [3] = biological target: Glucose transporter (Leishmania mexicana) (UniProt O61059); assay: ST_JUDE_LEISH: Cytotoxicity at 2uM final concentration against transgenic Leishmania Mexicana promastigotes LmGT2 that are glucose transport deficient and complemented with the L. Mexicana glucose transporter 2. Activity is measured by DNA content using SYBR green in vitro
SMILES,inhibition [1],inhibition [2],inhibition [3]
Cc1ccc(-c2nn3c(O)c4c(nc3c2C)CCCC4)cc1,-0.48%,1.68%,1.28%
NC(Cc1cccc(I)c1)C(=O)NCC1CCCO1 (stereo unspecified),1.94%,0.37%,0.96%
CN(C)c1cccc2c1nc(-c1ccc3c(c1)CCO3)n2CCNCc1ccccc1,11.7%,8.56%,5.57%
CN1c2ccc([N+](=O)[O-])cc2C(C)(C)C12C=Cc1cc(Br)cc([N+](=O)[O-])c1O2 (stereo unspecified),2.03%,-0.39%,-0.71%
O=C(NCCCCN1CCN(c2cccc3ccccc23)CC1)c1ccc(NC(=O)c2ccc(Cl)cc2)cc1,2.65%,2.81%,2.29%
CN1CCN(c2nc(NCCNc3ccc([N+](=O)[O-])cc3)c3ccccc3n2)CC1,0.92%,0.91%,0.54%
O=C(NCC1CCC(CNCCCc2ccccc2)CC1)c1cc(Cl)cc(Cl)c1 (stereo unspecified),1.46%,0.53%,1.72%
CCCC(=O)Nc1ccc(OCCCN(Cc2ccccc2OC(F)(F)F)c2ccc(C#N)c(C(F)(F)F)c2)cc1,3.69%,9.22%,5.47%
COc1ccc(-c2cnc(N)c(-c3ccc(O)c(OC)c3)c2)cn1,0.58%,0.38%,1.13%
Cc1cccc2nc(-c3cccc(-c4cccc(CN5CCCC5CN)c4)c3)[nH]c12 (stereo unspecified),-0.26%,-1.1%,-2.17%
O=C(Cc1cccs1)NC(CCCN1CCC(Oc2cccc(Cl)c2)CC1)c1ccc(Cl)c(Cl)c1 (stereo unspecified),1.97%,-1.59%,-1.89%
COc1cc2c(C3CCN(CC4CCN(C(=O)/C=C/c5ccc(Cl)c(Cl)c5)CC4)CC3)c[nH]c2cn1,2.4%,-0.95%,-0.88%
COc1cc2nc(-c3ccc(Br)cc3)cc(N)c2cc1OC,64.2%,23.6%,29.1%
CC(C)CN1CCCN(Cc2cccc(NC(=O)c3ccc(-c4ccccc4)cc3)c2)CC1,0.53%,0.24%,-5.07%
Cc1ccc(C(=O)NCC2CCN(c3ccc(C(F)(F)F)cc3NC(=O)c3ccco3)CC2)cn1,2.76%,-2.99%,3.12%
CCNc1cc(C(=O)N[C@@H](Cc2ccccc2)[C@H](O)CNCc2cccc(OC)c2)c(OC)c(N2CCCCS2(=O)=O)c1,1.6%,2.79%,2.16%
Cc1cc(NC(=O)c2cc(S(=O)(=O)N3CCCCC3)ccc2C)no1,4.25%,4.4%,2.15%
